This is an account of results in PubChem BioAssay AID1159604 (The Scripps Research Institute Molecular Screening Center, 2016).

Molecules are shown by their SMILES. The list shows a part of the results. Values without a mark were called inactive. Calls of active or inactive are those of the source.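 Rule for the calls: active = IC50 of 10 µM or lower in the counterscreen; inactive = IC50 above 10 µM.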 Bounds are passed on as bounds.

This assay can be described thus: optical artefacts quenching TruHits bead signal – biochemical, TruHits beads, AlphaScreen, artefact control for ASK1 inhibitor project, dose response (AID 1159604).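 Note: loss of AlphaScreen light from TruHits beads alone with no ASK1 enzyme present; potency of signal reduction so a low IC50 flags an assay artifact.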 Conditions: signal interference counterscreen. A general note: Bead proximity is the source of the signal in Alpha formats.
As to `FC(F)(F)c1cccc(CNc2nc(N3CCN(c4ccccn4)CC3)nc3c2ncn3-c2ccsc2)c1`, the IC50 was greater than 20 µM. `Fc1cnc(Nc2ccc(N3CCNCC3)cc2)cc1-n1cnc(Nc2ccccc2)n1`: the IC50 was greater than 19.2 µM. In the case of `COc1cc(Nc2nc(N3CCc4ccccc4C3)nc3c2ncn3-c2ccccc2)cc(OC)c1OC`, the IC50 was greater than 20.1 µM. For `COc1cc2nc(Nc3cccc(N(C)C)c3)nc(Nc3cc(OC)c(OC)c(OC)c3)c2cc1OC` the value was 8.29 µM (active); for `COc1ccc(CCNc2cc(C)nc(Nc3cccc(N(C)C)c3)n2)cc1`, 4.77 µM (active); for `CN1CCN(c2nc(C3COc4ccccc4O3)nc3ccc(-c4cn[nH]c4)cc23)CC1` (configuration not stated), greater than 19.2 µM.

`FC(F)(F)c1cccc(CNc2nc(N3CCN(Cc4ccc5c(c4)OCO5)CC3)nc3c2ncn3-c2ccccc2)c1`: the IC50 was greater than 20.1 µM.

Take `Cc1cc(Nc2ccc3c(c2)OCO3)nc(Nc2cccc(N(C)C)c2)n1`: the IC50 is 4.88 µM (active). As for `Nc1nc(Nc2ccc(N3CCOCC3)cc2)cc(-c2ccc3[nH]ccc3c2)n1`, the figure is 11.9 µM.

`Cc1ccccc1-c1cscc1Nc1cnn(-c2cccc(C(=O)Nc3ccc(N4CCOCC4)cc3)c2)c1`: the IC50 was greater than 19.2 µM. On to `c1ccc(-c2ncn[nH]2)c(Nc2ccnc(Nc3ccc(N4CCOCC4)cc3)c2)c1`, for which the IC50 was greater than 19.2 µM. As for `FC(F)(F)c1cccc(CNc2nc(Nc3ccc(N4CCOCC4)cc3)nc3c2ncn3-c2ccsc2)c1`, the figure is greater than 20.1 µM.

By IC50 is commonly meant the concentration that gives 50% inhibition.
